MITF TRPM1 inh – inhibitors of MITF-driven TRPM1 promoter in melanoma cells; SK-MEL-5 TRPM1 promoter luciferase, 24 h; inhibition, % at 12.5 µM; actives 0.83% (n = 330,000); AID 488899;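 active = mean inhibition across replicates of 60% or more, whatever share of single replicates reaches that level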
Peg3 promoter – Peg3 promoter activity inhibition; AID 588405; actives 1.7% (n = 360,000); HeLa PEG-Prom luciferase reporter, luminescence, overnight; inhibition, % at 20 µM;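 active = inhibition of at least 50% at 20 µM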
TROY signal inh – blocks TROY-dependent signaling in reporter cells. Q293 LMP1-TROYcd NF-kB luciferase reporter, 4 h. inhibition, % at 10 µM. actives 0.98% (n = 360,000). AID 1347056;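 active = compounds whose plate-normalised and pattern-corrected inhibition of the luciferase reporter signal at the single screening dose is 50% or more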
HIF-2a inh – HIF-2a inhibition; 786-0 RCC cells HIF-2a reporter, luciferase luminescence, overnight; inhibition, % at 18.8 µM; actives 0.72% (n = 360,000);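 active = inhibition of the luminescence signal of 40% or more relative to plate controls, in a single-dose primary screen at 18.75 µM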
EBV LMP1 NFkB – reduces LMP1-driven NF-kappaB luciferase signal | LMP1-induced NF-kappaB luciferase reporter cells, luminescence | inhibition, % at 12.5 µM | actives 0.69% (n = 350,000) | AID 504558; in the data active = inhibition above about 41%;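 note: 0% = neutral control wells and 100% = reference inhibitor control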
TWEAK-Fn14 inh – TWEAK-Fn14 signaling inhibition. TWEAK-stimulated Fn14 reporter cells, luciferase luminescence, 8 h. actives 2% (n = 360,000). AID 1159606. inhibition, % at 10 µM; in the data active = inhibition above about 50%
Numbers without * were called inactive; · = no result given; ! = not active in a repeat. Sampled rows, rich in hits. Any-hit rate of the full collection: about 4%.

SMILES	MITF TRPM1 inh	Peg3 promoter	TROY signal inh	HIF-2a inh	EBV LMP1 NFkB	TWEAK-Fn14 inh
COc1ccc2c(=O)c(-c3ccc4c(c3)OCO4)coc2c1	4	-165	20	-185	-17	70*
COC(=O)c1c(NC(=O)c2ccc(OC(C)C)cc2)sc2c1CC(C)(C)NC2(C)C	7	98*	-3	-7	-63	-131
Cc1ccc(O)c(-c2cc(C(=O)Nc3ccc(S(=O)(=O)N4CC(C)OC(C)C4)cc3)[nH]n2)c1 (stereo not given)	2	55*	44	-4	-9	49
COc1ccc2[nH]c(C(=O)N/N=C/c3ccccc3OC)cc2c1	8	22	-9	-34	-39	21
Cc1nn(-c2ccccc2)c(C)c1NC(=O)COC(=O)c1ccc(Cl)c(S(N)(=O)=O)c1	-19	-6	2	5	-2	12
O=C1/C(=C/c2ccc([N+](=O)[O-])cc2)C=C(c2ccccc2)N1c1ccccc1	3	15	-23	-57	-9	-1
Cc1ccccc1CN1C(=O)CSCC1(C)C(=O)Nc1ccc2c(c1)OCCO2 (stereo not given)	·	·	·	3	·	·
O=C(Nc1ccc(N2CCOCC2)cc1)Nc1ccc2nc(-c3ccco3)c(-c3ccco3)nc2c1	-13	47	4	0	-70	17
CCOC(=O)Cc1csc(NC(=O)c2ccc(C)cc2)n1	-17	-59	-10	-8	10	-1
CN(c1ccc(O)cc1)c1nc(-c2ccccc2)cs1	-54	-386	-44	-235	-7	55*
CC1=NN(C(=O)c2c(Br)c(C)nn2C)C(O)(C(F)(F)F)C1 (stereo not given)	17	10	-17	3	-1	0
Cc1cccc(-n2ncc3c(N4CCOCC4)ncnc32)c1	56	23	68*	22	66*	85*
CC1C(=O)C(C)C(c2cc(Br)ccc2O)NC1c1cc(Br)ccc1O (stereo not given)	8	37	63*	38	5	9
COc1ccc(OC)c2c(C)cc(N3CCCCCC3)nc12	5	9	-4	5	12	103*
CCC12CC1(C(=O)OC)C(=O)N1CCc3c([nH]c4ccccc34)C12 (stereo not given)	·	11	62*	19	·	-29
Nc1nc(NC(=O)CCC(=O)O)nn1-c1ccccc1	-3	-1	-1	16	1	0
CC1(C)OC2OC3C(CNCCO)OC(c4ccccc4)OC3C2O1 (stereo not given)	-1	-1	-3	4	-8	2
Cc1cnc(NC(=O)C2(C)CCN2C(=O)C(C)C)s1 (stereo not given)	·	6	12	11	·	24
CCOc1ccc(CCNC(=O)CS(=O)Cc2nc(-c3ccccc3C)oc2C)cc1OCC (stereo not given)	-2	12	5	-1	-4	-8
NC(=O)c1ccc(N2CCNC(=O)C2)c([N+](=O)[O-])c1	-5	0	8	8	5	24
CCc1nc2c(OCCC3CCCCC3)cccn2c1N(C=O)Cc1ccccc1	·	66*	-5	12	·	17
Nc1c(N(Cc2ccccc2)C(=O)COc2ccc([N+](=O)[O-])cc2)c(=O)[nH]c(=O)n1Cc1ccccc1	-37	5	5	8	-17	-17
CCOc1cc(CNc2ccc3c(c2)OCCO3)cc(Br)c1OCC	47	47	77*	35	28	81*
N#C/C(=C/c1ccc(CNC(=O)C(=O)Nc2cc(Cl)cc(Cl)c2)o1)C(=O)NCc1cccnc1	40	92*	0	13	9	-23
CCn1c(/C=C/c2ccc(O)c(O)c2)nc2ccccc2c1=O	16	-6	11	3	4	11
SMILES	MITF TRPM1 inh	Peg3 promoter	TROY signal inh	HIF-2a inh	EBV LMP1 NFkB	TWEAK-Fn14 inh
COc1ccc(S(=O)(=O)N(Cc2ccccc2)Cc2nc3ccccc3c(=O)[nH]2)cc1	-5	18	-2	21	1	6
O=C(Nc1ncccc1O)c1ccc(OCC2CCCO2)cc1 (stereo not given)	3	-30	0	-51	76*	39
Fc1cccc(-c2cc3nc4c(c(N5CCC6(CC5)OCCO6)n3n2)CCCC4)c1	-34	-177	42	-92	-19	54*
COc1cc(CC(=O)Nc2nc(-c3ccccc3)c(C(C)=O)s2)cc(OC)c1OC	2	11	5	9	5	15
CCN(c1cccc(C)c1)S(=O)(=O)c1ccc2c(c1)CCN2C(C)=O	13	30	35	26	9	93*
Cc1cc(NS(=O)(=O)c2ccc(NC(=O)COc3ccc(C#N)cc3)cc2)nc(C)n1	-1	-3	-1	-2	-3	2
Cc1cccc(CC(=O)Nc2cccnc2)c1	·	-33	-4	9	-6	103*
CCN1CCN(c2c(Cl)cccc2NC(=O)c2ccc([N+](=O)[O-])o2)CC1	102*	52*	-4	-2	-14	1
COc1cc(/C=C/c2nc(N)nc(-c3ccccc3O)n2)cc(OC)c1OC	-7	37	18	4	-40	53*
N#Cc1ccc(-c2ccc(OCC(O)Cn3nnc4ccccc43)cc2)cc1 (stereo not given)	7	-3	52*	-8	6	37
CC(NC(=O)C1CCCN(C(=O)c2ccc(Cl)cc2)C1)c1cccc(C(F)(F)F)c1 (stereo not given)	9	17	-8	3	0	9
CCNC(=O)N1C[C@H]2CON(C)[C@H]2C[C@H]1c1ccccc1Br	·	-4	-3	3	3	11
CCOc1ccc(-c2cc(C(=O)Nc3cccc(C(F)(F)F)c3)[nH]n2)c(C)c1	·	-12	13	-51	·	-6
Cc1cccc(OCc2cc(-c3ccccc3)no2)c1C	-34	-277	-41	-250	-45	-48
c1ccc(-n2nnnc2-n2cnc3ccccc32)cc1	-2	-13	31	-2	-12	54*
CCOC(=O)[C@]12CCCC=C1N(Cc1cccc3ccccc13)C(=O)[C@H](CC(=O)N1CCN(C(=O)C3CC3)CC1)C2	·	·	2	6	·	-3
Cc1oc2c(c1C(=O)c1ccccc1)C(=O)C(=O)c1ccccc1-2	-15	108*	32	88*	94*	-1
COc1ccc(C(=O)Nc2c(-c3ccccc3)nc3ccccn23)c(OC)c1	-5	16	12	20	7	56*
COCC(=O)N1C[C@H]2CON(C)[C@H]2C[C@H]1c1ccc(N2CCCCC2)cc1	·	9	5	12	·	-7
Cn1cc([N+](=O)[O-])c(C(=O)Nc2ccn(Cc3c(F)c(F)cc(F)c3F)n2)n1	13	56*	-12	-74	-4	-4
O=C1NC(=S)S/C1=C\c1cc2ccccc2nc1N1CCCCC1	12	38	59*	-53	-5	22
O=C(Nc1ccccc1N1CCN(C(=O)c2ccc(Cl)cc2)CC1)c1ccc([N+](=O)[O-])o1	87*	27	-19	9	-8	13
NNC(=O)c1n[nH]c2c1CC(C1CCCCC1)CC2 (stereo not given)	9	-10	30	1	1	13
CCOc1ccccc1NC(=O)c1cc(S(=O)(=O)NCc2ccco2)ccc1F	0	-16	-22	-9	1	-9
CCc1[nH]nc(C(=O)NC2CCCc3c2cnn3-c2cc(C)cc(C)c2)c1C (stereo not given)	-16	-112	58*	-141	-3	-20
